The record followed here is PubChem BioAssay (EPA / NIEHS).

Activity calls are given as the source filed them. The calls were made as follows: active = hit-call score of the fitted dose curve at least 0.9, where 1 is the maximum; inactive = score below 0.9.

Usually AC50 stands for the concentration giving half of the maximal activity seen.

Conditions in all cases: mRNA level, 48 h; actives raise or lower the signal
Read-out in experiment [1]: MYC, MYC (gene 4609)
Nature of the experiment: LTEA_HepaRG_MYC: Life Technologies and Expression Analysis (LTEA) Assay for MYC using HepaRG (AID 2283518). In short, it runs like this:
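Differentiated human HepaRG cells, plated 48 h then switched to serum-free induction medium, were exposed in duplicate for 48 h to 8-point half-log series up to 100 uM in 0.5% DMSO. MYC mRNA measured by qRT-PCR, normalized to ACTB/GAPDH/POLR2A.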

Read-out in experiment [2]: matrix metalloproteinase-3 (MMP3), MMP3 (gene 4314)
Nature of the experiment: LTEA_HepaRG_MMP3: Life Technologies and Expression Analysis (LTEA) Assay for matrix metalloproteinase-3 (MMP3) using HepaRG (AID 2283519). The essentials: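 Human liver HepaRG cultures received chemicals (top concentration 100 uM, 0.5% DMSO) for 48 h in duplicate. MMP3 mRNA induction or loss was then assessed via TaqMan qRT-PCR with housekeeping-gene normalisation.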

Read-out in experiment [3]: Paternally Expressed 10 (PEG10), PEG10 (gene 23089)
The experiment is described as follows: LTEA_HepaRG_PEG10: Life Technologies and Expression Analysis (LTEA) Assay for Paternally Expressed 10 (PEG10) using HepaRG (AID 2283520).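 As to AC50: PEG10 transcript by qRT-PCR normalised to ACTB GAPDH and POLR2A.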 The essentials:
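qRT-PCR read-out: PEG10 mRNA normalised to three housekeeping genes, fitted bidirectionally against 0.5% DMSO vehicle. HepaRG cells received test chemicals for 48 h in serum-free induction medium, 8 points, top 100 uM, half-log steps.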

Read-out in experiment [4]: Nuclear factor NF-kappa-B p105 subunit (Homo sapiens) (UniProt P19838)
The experiment is described as follows: LTEA_HepaRG_NFKB1: Life Technologies and Expression Analysis (LTEA) Assay for Nuclear Factor Kappa B Subunit 1 (NFKB1) using HepaRG (AID 2283521).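 Also: TaqMan qRT-PCR transcript normalised to ACTB GAPDH and POLR2A housekeeping genes.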 In short, it runs like this:
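Differentiated human HepaRG cells in serum-free induction medium with 0.5% DMSO were exposed for 48 h to eight half-log concentrations, top 100 uM, in duplicate. NFKB1 mRNA measured by Fluidigm TaqMan qRT-PCR, normalised to ACTB, GAPDH and POLR2A; bidirectional fit versus DMSO.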

Read-out in experiment [5]: Protein phosphatase 2A (PPP2R4), PTPA (gene 5524)
Nature of the experiment: LTEA_HepaRG_PPP2R4: Life Technologies and Expression Analysis (LTEA) Assay for Protein phosphatase 2A (PPP2R4) using HepaRG (AID 2283522). The essentials: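 HepaRG, 48 h exposure, 8-pt half-log series from 100 uM, 0.5% DMSO vehicle, duplicates. Readout: PPP2R4 mRNA, Fluidigm qRT-PCR, housekeeping-normalized. Bidirectional curve fit vs DMSO baseline.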

Read-out in experiment [6]: Phosphatase and tensin (PTEN), PTEN (gene 5728)
Nature of the experiment: LTEA_HepaRG_PTEN: Life Technologies and Expression Analysis (LTEA) Assay for Phosphatase and tensin (PTEN) using HepaRG (AID 2283523). In short, it runs like this:
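Expression of PTEN is quantified in the human liver line HepaRG following two days of dosing (top concentration 100 uM, half-log dilutions, 0.5% DMSO). Values derive from bidirectional curve fitting relative to DMSO controls.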

Read-out in experiment [7]: solute carrier (SLC22A1), SLC22A1 (gene 6580)
Nature of the experiment: LTEA_HepaRG_SLC22A1: Life Technologies and Expression Analysis (LTEA) Assay for solute carrier (SLC22A1) using HepaRG (AID 2283524). The essentials:
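Transcript induction or suppression of SLC22A1 in human HepaRG cultures is scored after 48 h chemical treatment, with DMSO (0.5%) as baseline for bidirectional fitting. Concentrations span eight half-log points topping at 100 uM.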

Read-out in experiment [8]: Pyruvate Dehydrogenase Kinase 4 (PDK4), PDK4 (gene 5166)
Nature of the experiment: LTEA_HepaRG_PDK4: Life Technologies and Expression Analysis (LTEA) Assay for Pyruvate Dehydrogenase Kinase 4 (PDK4) using HepaRG (AID 2283525). The essentials:
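Eight-point, half-log concentration series (max 100 uM, 0.5% DMSO) applied to differentiated HepaRG cells for 48 h in duplicate. Endpoint: PDK4 mRNA induction or repression by qRT-PCR against DMSO baseline.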

Read-out in experiment [9]: Nuclear factor erythroid 2-related factor 2 (Homo sapiens) (UniProt Q16236)
The experiment is described as follows: LTEA_HepaRG_NFE2L2: Life Technologies and Expression Analysis (LTEA) Assay for Nuclear factor erythroid 2-related factor 2 (NFE2L2) Transcription Factor using HepaRG (AID 2283527).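 Also: TaqMan qRT-PCR transcript level normalised to ACTB GAPDH and POLR2A housekeeping genes.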 In short, it runs like this:
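Human liver HepaRG line treated in duplicate for 48 h with an eight-point series topping at 100 uM. Gene expression of NFE2L2 by qRT-PCR, bidirectionally fitted against the vehicle control.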

Read-out in experiment [10]: succinate dehydrogenase complex iron sulfur subunit B (SDHB), SDHB (gene 6390)
The experiment is described as follows: LTEA_HepaRG_SDHB: Life Technologies and Expression Analysis (LTEA) Assay for succinate dehydrogenase complex iron sulfur subunit B (SDHB) using HepaRG (AID 2283528). In short, it runs like this: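 HepaRG cells (~100,000/well, plated 48 h) exposed in duplicate for 48 h in serum-free induction medium to 8-point half-log series from 100 uM in 0.5% DMSO; mRNA by qRT-PCR normalised to ACTB, GAPDH, POLR2A; bidirectional fit versus DMSO.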

Read-out in experiment [11]: Signal transducer and activator of transcription 3 (Homo sapiens) (UniProt P40763)
Nature of the experiment: LTEA_HepaRG_STAT3: Life Technologies and Expression Analysis (LTEA) Assay for Signal transducer and activator of transcription (STAT3) using HepaRG (AID 2283529). In short, it runs like this:
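In this transcriptional endpoint, HepaRG cultures receive test chemicals at up to 100 uM for 48 h, tested in duplicate. STAT3 mRNA is normalized to ACTB, GAPDH and POLR2A.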

Read-out in experiment [12]: solute carrier (SLCO1B1), SLCO1B1 (gene 10599)
Nature of the experiment: LTEA_HepaRG_SLCO1B1: Life Technologies and Expression Analysis (LTEA) Assay for solute carrier (SLCO1B1) using HepaRG (AID 2283530). In short, it runs like this:
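Differentiated human HepaRG cells, plated 48 h, switched to serum-free induction medium and exposed in duplicate for 48 h to 8 half-log concentrations (top 100 uM) in 0.5% DMSO. SLCO1B1 mRNA by TaqMan qRT-PCR, normalized to ACTB/GAPDH/POLR2A.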

Read-out in experiment [13]: Transforming Growth Factor (TGFA), TGFA (gene 7039)
The experiment is described as follows: LTEA_HepaRG_TGFA: Life Technologies and Expression Analysis (LTEA) Assay for Transforming Growth Factor (TGFA) using HepaRG (AID 2283532). In short, it runs like this: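 Gene expression of TGFA was quantified by qRT-PCR after human HepaRG cells were treated for 48 h with test chemicals (eight concentrations, highest 100 uM, 0.5% DMSO). Activity in either direction was fitted relative to DMSO.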

Read-out in experiment [14]: Transforming Growth Factor (TGFB1), TGFB1 (gene 7040)
Nature of the experiment: LTEA_HepaRG_TGFB1: Life Technologies and Expression Analysis (LTEA) Assay for Transforming Growth Factor (TGFB1) Transporter using HepaRG (AID 2283533). In short, it runs like this: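 Differentiated human HepaRG cells in serum-free induction medium were exposed in duplicate for 48 h to eight concentrations (top 100 uM, half-log steps, 0.5% DMSO). TGFB1 mRNA was quantified by qRT-PCR, normalized to ACTB, GAPDH, POLR2A, and fitted bidirectionally against DMSO.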

Read-out in experiment [15]: TIMP1, TIMP1 (gene 7076)
Nature of the experiment: LTEA_HepaRG_TIMP1: Life Technologies and Expression Analysis (LTEA) Assay for TIMP1 using HepaRG (AID 2283534).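 Also: TaqMan qRT-PCR signal normalized to ACTB GAPDH and POLR2A housekeeping genes.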 In short, it runs like this:
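Differentiated human HepaRG cells in serum-free induction medium were exposed 48 h to chemicals (8 half-log concentrations, top 100 uM, 0.5% DMSO). TIMP1 mRNA was quantified by TaqMan qRT-PCR, normalized to ACTB/GAPDH/POLR2A; bidirectional fit versus DMSO.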

Read-out in experiment [16]: Tumor necrosis factor receptor 1 (TNFRSF1A), TNFRSF1A (gene 7132)
Nature of the experiment: LTEA_HepaRG_TNFRSF1A: Life Technologies and Expression Analysis (LTEA) Assay for Tumor necrosis factor receptor 1 (TNFRSF1A) using HepaRG (AID 2283535). The essentials:
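Differentiated human HepaRG cells were exposed in duplicate for 48 h in serum-free induction medium to eight concentrations (top 100 uM, half-log steps, 0.5% DMSO). TNFRSF1A mRNA was quantified by qRT-PCR, normalized to ACTB, GAPDH and POLR2A, then fitted bidirectionally against DMSO.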

Read-out in experiment [17]: Thyroid Hormone Responsive (THRSP), THRSP (gene 7069)
Nature of the experiment: LTEA_HepaRG_THRSP: Life Technologies and Expression Analysis (LTEA) Assay for Thyroid Hormone Responsive (THRSP) using HepaRG (AID 2283536). In short, it runs like this: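 Cell model: human HepaRG, approx. 100,000 cells/well, 0.5% DMSO vehicle. Exposure lasts 48 h; phenobarbital 1 mM serves as induction positive control. Gene expression is measured by qRT-PCR against three endogenous control genes.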

Read-out in experiment [18]: sulfotransferase 2A1 (SULT2A1), SULT2A1 (gene 6822)
The experiment is described as follows: LTEA_HepaRG_SULT2A1: Life Technologies and Expression Analysis (LTEA) Assay for sulfotransferase 2A1 (SULT2A1) using HepaRG (AID 2283531). In short, it runs like this: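 Differentiated human HepaRG cells in serum-free induction medium were exposed for 48 h to eight half-log concentrations (top 100 uM, 0.5% DMSO). SULT2A1 mRNA was measured by qRT-PCR, normalized to ACTB, GAPDH and POLR2A, and fitted bidirectionally against DMSO.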

Read-out in experiment [19]: NAD(P)H dehydrogenase [quinone] 1 (NQO1), NQO1 (gene 1728)
The experiment is described as follows: LTEA_HepaRG_NQO1: Life Technologies and Expression Analysis (LTEA) Assay for NAD(P)H dehydrogenase [quinone] 1 (NQO1) using HepaRG (AID 2283526). The essentials:
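qRT-PCR read-out (Fluidigm TaqMan), normalized to three housekeeping genes, after 48 h chemical exposure of HepaRG cells. Concentrations: eight points, top 100 uM, half-log steps, 0.5% DMSO vehicle. Gain or loss of signal fitted relative to DMSO.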

Read-out in experiment [20]: UDP glucuronosyltransferase (UGT1A1), UGT1A1 (gene 54658)
The experiment is described as follows: LTEA_HepaRG_UGT1A1: Life Technologies and Expression Analysis (LTEA) Assay for UDP glucuronosyltransferase (UGT1A1) using HepaRG (AID 2283538). The essentials: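 HepaRG, 48 h chemical exposure (top 100 uM, half-log 8-pt, 0.5% DMSO vehicle), duplicate wells; qRT-PCR (TaqMan, Fluidigm array) for UGT1A1 mRNA, housekeeping-normalized; bidirectional curve fit vs DMSO baseline.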

Chain of Nuclear factor erythroid 2-related factor 2 (Homo sapiens) (Q16236 whole entry, looked up): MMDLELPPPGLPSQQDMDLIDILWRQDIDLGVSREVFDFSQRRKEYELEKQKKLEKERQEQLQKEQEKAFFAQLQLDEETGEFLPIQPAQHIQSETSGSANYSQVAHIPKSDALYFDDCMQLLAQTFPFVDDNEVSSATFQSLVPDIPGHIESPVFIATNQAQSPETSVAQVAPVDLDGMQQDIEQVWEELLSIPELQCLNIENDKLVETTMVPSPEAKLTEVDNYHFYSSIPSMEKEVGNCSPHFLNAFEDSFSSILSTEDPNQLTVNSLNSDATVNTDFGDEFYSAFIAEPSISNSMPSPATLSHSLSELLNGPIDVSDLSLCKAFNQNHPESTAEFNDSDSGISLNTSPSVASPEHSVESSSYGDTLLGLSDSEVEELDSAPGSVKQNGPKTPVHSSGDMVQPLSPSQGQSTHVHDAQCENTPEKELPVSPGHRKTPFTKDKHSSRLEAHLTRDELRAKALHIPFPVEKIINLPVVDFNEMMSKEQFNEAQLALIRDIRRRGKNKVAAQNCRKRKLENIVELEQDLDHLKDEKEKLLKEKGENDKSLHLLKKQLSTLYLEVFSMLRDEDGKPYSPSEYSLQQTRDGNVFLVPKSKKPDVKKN
Chain of Signal transducer and activator of transcription 3 (Homo sapiens) (P40763 whole entry, looked up): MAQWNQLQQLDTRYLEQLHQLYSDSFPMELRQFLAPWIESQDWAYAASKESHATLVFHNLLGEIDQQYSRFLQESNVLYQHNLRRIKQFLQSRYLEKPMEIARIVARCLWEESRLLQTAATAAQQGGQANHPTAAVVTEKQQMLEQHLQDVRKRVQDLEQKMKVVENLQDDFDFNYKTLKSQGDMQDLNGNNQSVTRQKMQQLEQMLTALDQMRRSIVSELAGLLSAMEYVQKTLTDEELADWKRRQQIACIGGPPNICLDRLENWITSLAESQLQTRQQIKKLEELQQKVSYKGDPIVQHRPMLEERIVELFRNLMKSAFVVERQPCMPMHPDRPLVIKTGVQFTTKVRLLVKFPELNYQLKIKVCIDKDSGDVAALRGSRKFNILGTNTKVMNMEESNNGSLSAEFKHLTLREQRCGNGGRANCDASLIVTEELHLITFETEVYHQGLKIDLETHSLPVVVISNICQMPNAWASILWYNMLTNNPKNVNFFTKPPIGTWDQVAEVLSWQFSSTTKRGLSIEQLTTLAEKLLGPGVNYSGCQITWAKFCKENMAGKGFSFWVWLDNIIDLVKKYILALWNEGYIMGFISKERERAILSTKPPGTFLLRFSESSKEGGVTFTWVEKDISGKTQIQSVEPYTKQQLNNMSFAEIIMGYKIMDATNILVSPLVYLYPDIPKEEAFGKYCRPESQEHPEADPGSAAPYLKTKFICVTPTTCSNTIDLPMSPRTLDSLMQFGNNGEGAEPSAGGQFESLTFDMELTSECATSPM
Chain of Nuclear factor NF-kappa-B p105 subunit (Homo sapiens) (P19838 whole entry, looked up): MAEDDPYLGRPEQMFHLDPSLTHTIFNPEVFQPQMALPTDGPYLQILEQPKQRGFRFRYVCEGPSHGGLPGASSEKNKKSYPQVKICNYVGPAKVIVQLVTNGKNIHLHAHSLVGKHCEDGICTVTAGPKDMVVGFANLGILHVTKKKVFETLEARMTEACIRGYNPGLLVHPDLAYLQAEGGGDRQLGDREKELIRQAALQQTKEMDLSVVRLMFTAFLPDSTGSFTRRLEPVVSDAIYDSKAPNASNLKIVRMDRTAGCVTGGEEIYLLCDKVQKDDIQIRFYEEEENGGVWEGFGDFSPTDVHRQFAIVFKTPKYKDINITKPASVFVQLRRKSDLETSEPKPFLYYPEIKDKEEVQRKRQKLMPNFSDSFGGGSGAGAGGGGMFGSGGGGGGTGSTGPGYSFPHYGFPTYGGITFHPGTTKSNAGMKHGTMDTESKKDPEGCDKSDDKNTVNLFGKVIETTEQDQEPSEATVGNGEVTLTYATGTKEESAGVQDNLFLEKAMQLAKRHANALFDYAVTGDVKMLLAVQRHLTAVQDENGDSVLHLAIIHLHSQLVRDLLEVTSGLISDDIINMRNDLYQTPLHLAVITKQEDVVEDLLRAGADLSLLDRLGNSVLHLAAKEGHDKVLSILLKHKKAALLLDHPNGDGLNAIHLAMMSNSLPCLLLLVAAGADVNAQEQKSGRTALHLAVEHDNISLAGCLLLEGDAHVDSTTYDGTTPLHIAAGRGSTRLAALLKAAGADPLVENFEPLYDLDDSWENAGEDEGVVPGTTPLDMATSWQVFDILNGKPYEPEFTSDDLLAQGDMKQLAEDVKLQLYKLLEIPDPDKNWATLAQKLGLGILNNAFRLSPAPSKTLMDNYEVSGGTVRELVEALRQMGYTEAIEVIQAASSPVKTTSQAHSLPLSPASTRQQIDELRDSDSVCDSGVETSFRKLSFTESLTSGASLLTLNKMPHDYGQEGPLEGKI

Consider `Cc1nc(-c2ccccn2)ncc1C(=O)Nn1cc(C)c2cc(F)ccc21`, for which the result in [1], in experiment [2], in experiment [4], in experiment [5], in experiment [6] and in [8] was inactive. Further, the compound was called inactive in [9], in [10], in experiment [11], in experiment [12], in experiment [13] and in [14]. The compound was called inactive in experiment [15], in experiment [16] and in [17]. In addition, the results for the concentration at half-maximal activity (AC50) in [3] and in experiment [7] were 34.2 µM (active) and 77.7 µM (active), respectively.
Consider `c1ccc2cc3ccccc3cc2c1`, for which the call in experiment [1], in experiment [2], in experiment [3], in experiment [4], in experiment [5] and in [6] was inactive. Besides, the compound was called inactive in experiment [7], in experiment [8], in experiment [9], in [10], in experiment [11] and in [12]. The result in experiment [18], in [13], in experiment [14], in [15], in experiment [16] and in experiment [17] was inactive.
As to `NNC(=O)c1ccncc1`, the call in [1], in experiment [2], in experiment [3], in experiment [4], in experiment [5] and in experiment [6] was inactive. The call in experiment [7], in experiment [19], in experiment [9], in experiment [10], in experiment [11] and in experiment [12] was inactive. Further, the compound was called inactive in [13], in experiment [14], in experiment [15], in experiment [16], in experiment [17] and in experiment [20].
